In all, about 310,000 compounds went through this assay and about 14,000 (4.5%) showed an effect of 50% or more. The effect is printed as a negative number. The entries come from a sample that favours strong results as a whole.
Each compound was assayed against human ether-à-go-go-related gene (hERG) potassium channel (human, UniProt Q12809) (assay: primary screen, population patch clamp on CHO cells stably expressing hERG; higher = less effect of the substance).
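Note: peak tail current of the secondary pulse compared with the same well before compound.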

Sequence of human ether-à-go-go-related gene (hERG) potassium channel (Q12809 whole entry, looked up): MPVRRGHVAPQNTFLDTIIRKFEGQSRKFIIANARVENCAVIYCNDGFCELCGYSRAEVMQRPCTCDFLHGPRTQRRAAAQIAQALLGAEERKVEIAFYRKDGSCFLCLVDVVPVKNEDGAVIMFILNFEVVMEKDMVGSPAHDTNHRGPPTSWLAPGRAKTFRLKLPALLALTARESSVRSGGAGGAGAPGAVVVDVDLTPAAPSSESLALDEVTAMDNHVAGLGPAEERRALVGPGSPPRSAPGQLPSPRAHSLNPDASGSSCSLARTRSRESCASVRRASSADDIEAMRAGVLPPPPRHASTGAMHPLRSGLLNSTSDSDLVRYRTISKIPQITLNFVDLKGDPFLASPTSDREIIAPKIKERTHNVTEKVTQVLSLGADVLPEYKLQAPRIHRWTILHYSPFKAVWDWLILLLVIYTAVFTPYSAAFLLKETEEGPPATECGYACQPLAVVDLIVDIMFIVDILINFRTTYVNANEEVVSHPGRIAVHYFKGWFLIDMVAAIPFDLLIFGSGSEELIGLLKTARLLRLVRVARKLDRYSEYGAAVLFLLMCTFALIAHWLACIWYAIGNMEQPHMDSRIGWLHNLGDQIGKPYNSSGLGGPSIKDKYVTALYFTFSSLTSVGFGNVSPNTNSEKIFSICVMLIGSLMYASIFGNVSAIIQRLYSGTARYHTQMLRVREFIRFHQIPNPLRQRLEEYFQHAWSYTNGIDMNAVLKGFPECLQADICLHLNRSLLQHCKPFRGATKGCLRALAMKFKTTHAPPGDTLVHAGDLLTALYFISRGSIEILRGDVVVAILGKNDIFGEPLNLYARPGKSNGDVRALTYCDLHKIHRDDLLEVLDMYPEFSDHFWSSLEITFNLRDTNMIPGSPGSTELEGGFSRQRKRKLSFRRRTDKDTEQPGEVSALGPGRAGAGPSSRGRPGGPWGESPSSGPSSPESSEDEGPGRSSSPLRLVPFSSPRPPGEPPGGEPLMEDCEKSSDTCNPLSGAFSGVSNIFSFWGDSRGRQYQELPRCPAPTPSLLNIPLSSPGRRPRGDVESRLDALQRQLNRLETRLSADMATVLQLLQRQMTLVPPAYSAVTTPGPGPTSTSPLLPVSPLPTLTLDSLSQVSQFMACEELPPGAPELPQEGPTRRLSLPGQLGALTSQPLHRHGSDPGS

| Compound | hERG current change (%, negative = inhibition) at 10uM [%] |
| --- | --- |
| O=C(CSc1nnc(-c2ccc(O)cc2)n1Cc1ccco1)c1cccs1 | -14.9 |
| CC1CC(C)CN(CCOc2ccc(Br)cc2)C1.O=C(O)C(=O)O (stereo not drawn) | -60.3 |
| Cc1nc2c(C)cccc2cc1C(=O)N/N=C/c1ccc(N(C)C)cc1 | -9.49 |
| O=C(Nc1ccc(Cl)c(C(F)(F)F)c1)NC1CC2CCCC(C1)N2Cc1ccccc1 (stereo not drawn) | -71 |
| COCCn1c(SCC(=O)Nc2cc(C)nn2-c2ccccc2)nnc1-c1ccncc1 | -37.7 |
| COc1ccc(N(C(=O)CNC(=O)c2cccs2)C(C(=O)NCC2CCCO2)c2ccccc2)cc1OC (stereo not drawn) | 4.94 |
| Nc1nc(CN2CCN(C(=O)c3ccco3)CC2)nc(Nc2cccc(Cl)c2)n1 | -78.6 |
| CCCCP(=O)(CCCC)Cc1ccccc1O | 13.9 |
| COc1ccc(N2CC(C(=O)NCCC3=CCCCC3)CC2=O)c(OC)c1 (stereo not drawn) | -4.67 |
| Cc1ccc(-c2nc(CS(=O)CC(=O)N3CCN(c4ccc(F)cc4)CC3)c(C)o2)cc1 (stereo not drawn) | -42 |
| COc1ccc(-c2noc(CN(Cc3nccn3C)C(C)C)n2)cc1 | -6.99 |
| CCc1ccc(NC(=O)[C@H](NC(=O)[C@@H]2Cc3ccccc3CN2)c2ccccc2)cc1 | -55 |
| COc1cccc(OCC(O)CN2CCC(CN3C(=O)c4cccc5cccc(c45)C3=O)CC2)c1.Cl (stereo not drawn) | -72.3 |
| COc1ccccc1CC(=O)NC1CCCc2ccccc21 (stereo not drawn) | -32.8 |
| Cc1cccc(C(=O)N[C@H](C(=O)Nc2nc3ccccc3[nH]2)C(C)C)c1 | 3.32 |
| O=C(NCCc1ccccc1)C1CCC(Cn2c(=O)c3ccccc3n(Cc3cccnc3)c2=O)CC1 (stereo not drawn) | -37.3 |
| Brc1cccc(OCCCCN2CCCCC2)c1.O=C(O)C(=O)O | -68.9 |
| O=C(c1cc(COc2ccc(F)cc2Cl)on1)N1CCN(C2CCCCC2)C(=O)C1 | -67.9 |
| Cc1ccc(C(=O)c2c3ccc(C(F)(F)F)cc3nn2CCC(N)=O)cc1 | -5.81 |
| COc1ccc(N)cc1NC(=O)CN1CCCC1 | 19.3 |
| CCN(CC)S(=O)(=O)c1cccc(-c2nnc(SCC(N)=O)n2N)c1 | -28.9 |

| Compound | hERG current change (%, negative = inhibition) at 10uM [%] |
| --- | --- |
| Cn1c(=O)oc2cc(S(=O)(=O)CCC(=O)N3CCN(c4ccccc4F)CC3)ccc21 | 1.03 |
| O=S1(=O)N=C(N2CCN(c3ccc(F)cc3)CC2)c2ccccc21 | -8.87 |
| CCC(=O)N1N=C(c2ccccc2)CC1c1ccc([N+](=O)[O-])cc1 (stereo not drawn) | -53.4 |
| CCn1c(Cc2ccccc2)nnc1SCC(=O)OC(C)C | 0.117 |
| CCCn1cnc2cc(NCc3cccc(OC)c3O)ccc21 | -29.3 |
| O=C(c1cccn2c(=O)c3ccccc3nc12)N1CCN(Cc2ccc3c(c2)OCO3)CC1 | -67.7 |
| CN1CCC(=NNC(=O)CN(c2ccc(Oc3ccccc3)cc2)S(C)(=O)=O)CC1 | 9.51 |
| CC(=O)c1cccc(N(C(=O)c2csnn2)C(C(=O)NC2CCCC2)c2ccccc2)c1 (stereo not drawn) | -18.5 |
| Cc1ccc(NC(=O)/C=N/OCC(=O)NCc2ccccc2Cl)cc1 | 2.92 |
| O=C(NNS(=O)(=O)c1ccccc1)C1CCCCC1 | 6.38 |
| CCOc1ccc(C(=O)CCC(=O)N2CCN(S(=O)(=O)c3cccc(F)c3)CC2)cc1 | -30.7 |
| COc1cc(N(Cc2ccccc2)Cc2ccccc2)c2ncn(C(C)C)c2c1 | 6.37 |
| CCCC(=O)N(CCc1ccc(OC)cc1)Cc1nc2ccccc2c(=O)[nH]1 | -8.61 |
| Cc1c(C(=O)O)oc2c1C(O)CCC2 (stereo not drawn) | 0.768 |
| CCOC(=O)Cn1c(COc2ccccc2OC)[n+](C)c2ccccc21 | 7.4 |
| O=C(NCC(=O)N1CCN(c2ccccc2O)CC1)c1ccc(Br)o1 | -4.93 |
| CC(=O)Nc1cccc(NC(=O)CSc2ccc(-c3cccnc3)nn2)c1 | 7.43 |
| N#C/C(=C\c1ccc(N2CCOCC2)o1)C(=O)NCC1CCCO1 (stereo not drawn) | -0.262 |
| O=c1cc(CSc2ccc(Cl)cc2)nc(-c2ccncc2)[nH]1 | 1.72 |
| O=C(CN1C(=O)NC2(CCc3ccccc32)C1=O)NCC(F)(F)F (stereo not drawn) | 2.18 |
| O=C(NNC(=O)c1cccnc1)NC12CC3CC(CC(C3)C1)C2 | -2.41 |

| Compound | hERG current change (%, negative = inhibition) at 10uM [%] |
| --- | --- |
| CCc1ccc2c(c1)C(c1ccc([N+](=O)[O-])cc1)=NNC(c1ccc(F)cc1)=N2 | -7.54 |
| CNc1nc(N)c([N+](=O)[O-])c(NCc2ccccc2)n1 | -1.09 |
| N/C(=N\OC(=O)COc1ccc2ccccc2c1Br)c1ccncc1 | 5.98 |
| CCOC(=O)C1(C(F)(F)F)N=C(N(C)C)OC(N(C)C)=N1 | 5.29 |
| COc1ccc(/C=C(\NC(=O)c2ccc(C)cc2)C(=O)NCCCN2CCOCC2)cc1OC | 19.9 |
| COc1ccc(OCC(O)CN2CCCC2)cc1 (stereo not drawn) | 15.2 |
| Cc1ccc(OCC(=O)N2CCN(c3ccc([N+](=O)[O-])c(N4CCOCC4)c3)CC2)cc1 | -71.4 |
| O=C(CNC(=O)OCc1ccccc1)Nc1ccc(Br)cc1C(=O)c1ccccc1 | -15.1 |
| C=CCc1cccc2cc(C(=O)N(CC)CC)c(=O)oc12 | -6.47 |
| COc1nc(N=C(N)N)nc2c(C)cccc12 | -2.93 |
| COc1ccc(NC(=O)NNC(=O)c2ccc(Cl)cc2Cl)cc1OC | 13 |
| CC(C)[C@@H]1CC[C@@H](C)C[C@H]1OC(=O)C[n+]1cc(-c2ccc(Cl)cc2)n2c1CCCCC2.[Cl-] | -60.1 |
| FC(F)(F)c1cc(Oc2ccc(Cl)cc2)ncc1-c1nnc(-c2ccc(Cl)cc2)o1 | 5.81 |
| Cc1ccc(NC(=O)NCCN2CCCCC2)cc1Cl | -51.7 |
| COCCN1CCN(C(=O)C2CCC(=O)N(CCc3ccccc3)C2)CC1 (stereo not drawn) | 5.79 |
| O=C(Nc1cccnc1)c1sc(Nc2ccccc2F)nc1-c1ccccc1 | 20.5 |
| COc1ccc(OCCN2CCN(C3CC(=O)N(CCC(C)C)C3=O)CC2)cc1 (stereo not drawn) | -63.4 |
| CSCCC(NC(=O)COc1ccccc1)C(=O)Nc1ccc(C)cc1 (stereo not drawn) | -3.07 |
| Cc1ccccc1S(=O)(=O)NCc1cccnc1 | 5.17 |
| O=C(Cn1cnc2c(nnn2Cc2ccc(F)cc2)c1=O)NCc1ccc2c(c1)OCO2 | -17.2 |
| Cc1ccc(SC/C(O)=C(\C#N)c2nc3ccccc3s2)cc1 | 29.9 |

| Compound | hERG current change (%, negative = inhibition) at 10uM [%] |
| --- | --- |
| COc1ccc(CCNC(=O)C2CC2)cc1 | 0.64 |
| CCOC(=O)C1CCCN(C(=O)CS(=O)(=O)Cc2ccccc2)C1 (stereo not drawn) | 15.3 |
| N#C/C(=C\c1c(F)cccc1Cl)S(=O)(=O)c1ccccn1 | 3.15 |
| CS/C(N)=N/S(=O)(=O)c1ccc(NC(C)=O)cc1 | 17.6 |
| Cc1ccccc1OC(C)C(=O)NCCC1=CCCCC1 (stereo not drawn) | -1.85 |
| CCN1CCN(Cc2cc(OC)c3c(c2)OCO3)CC1 | 9.99 |
| Cc1cc(OC(C)C(=O)NCC2CCC(C(=O)O)CC2)c2c(C)cc(=O)oc2c1 (stereo not drawn) | 24.5 |
| O=C(c1ccc(C(F)(F)F)cc1)N1CCN(c2ccc(N3CCOCC3)nn2)CC1 | -67.9 |
| C=C(C)CSc1nnc2n(C)c(=O)c3c4c(sc3n12)CCC4 | -21.6 |
| O=C(NCCN1CCOCC1)/C(=C\c1ccccc1Cl)NC(=O)c1ccccc1 | -16.2 |
| C=CCOC(=O)C(C#N)c1nc2ccccc2nc1N1CCN(Cc2ccccc2)CC1 (stereo not drawn) | -62.1 |
| CN(C)S(=O)(=O)N1CCN(C(=O)c2ccc3c(c2)OCO3)CC1 | 10 |
| Cc1cnc(NC(=O)c2c(-c3ccccc3)noc2C)s1 | -2.27 |
| Cc1cccc(OCC(=O)Nc2ccc(N3CCN(C(=O)c4ccccc4)CC3)cc2)c1C | 3.45 |
| Cc1[nH]c2ccc(Br)cc2c(=O)c1CN1CCOCC1 | -27.2 |
| O=C1CCCN1CCCNc1ncnc2c1[nH]c1ccc(Cl)cc12 | -29.4 |
| O=C(CSc1cc([N+](=O)[O-])cc(S(=O)(=O)Cc2ccccc2)c1)NC1CC1 | -9.88 |
| CCO[C@H]1OC(C(=O)NCc2nc3ccccc3[nH]2)=C[C@@H](c2cn(C(C)=O)c3ccccc23)[C@@H]1CCCO | -49.7 |
